# SARS PLP yeast: SARS-CoV PLP inhibition in yeast; AID 485353; 0.19% of 330,000 active; Potency, µM (highest dose often 32.9 µM), for inactives: at the highest dose activity, positive = growth rescue, usual class: activators; S. cerevisiae expressing SARS-CoV PLpro, growth rescue; calls by dose curve; also: 0% is about no effect; nearly all actives have a fitted effect of over 55% in size
# Sm TGR inh: S. mansoni TGR enzyme inhibition; Q962Y6; 3% of 360,000 active; Potency, µM (top dose mostly 114 µM), inactives show at the top dose activity change, negative = inhibition, most hits filed as inhibitors; purified TGR, DTNB reduction, TNB absorbance 405 nm; active = well fitted inhibition curve with a large enough effect; inconclusive = small, poorly fitted or top-dose-only effect; inactive = no such curve, though single readings can be large or run the other way; also: % is scaled to controls: 0 for no effect and ±100 for the full control effect; nearly all actives have a fitted effect of over 60% in size
#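 TGR 20 nM + NADPH 100 uM (dispensed conc.), cpd preinc 15 min RT; start with NADPH (500 uM addition) then DTNB (15 mM addition). Kinetic TNB absorbance, 405 nm filter. Four-parameter Hill fit across titration.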
# Active calls of the source: *; ? = inconclusive; nt = no result shown; [ ] = remark or other dose. The list is not random: actives were taken first. Their share in the collection is about 3%. Potency is read from the fitted curve at half-maximal effect.
SMILES,SARS PLP yeast,Sm TGR inh
Cc1ccc(C(=O)c2oc3ccccc3c2NC(=O)c2cc(=O)c3ccccc3o2)cc1,nt,0%
COc1cccc(C(=O)NC(=S)Nc2ccc(Cl)c(C(=O)O)c2)c1,nt,32µM*
CCOc1cc(C2NC(=O)NC(O)(C(F)(F)F)C2C(=O)c2ccccc2)ccc1OC (centres undefined),0%,-2%
CC(C(=O)Nc1ccc(F)c(Cl)c1)N1Cc2ccccc2C1=O (centres undefined),nt,3%
CCN(CC)CCN=Cc1c(O)n(Cc2ccco2)c(=O)[nH]c1=O,-1%,-24%
O=Cc1s/c(=N\S(=O)(=O)c2ccccc2)n(CCCCl)c1Cl,-8%,0.63µM*
CC(=O)c1cc(CN2CCCCC2)cc(OC(C)C)c1,10%,-34%
CCN(CC)CCn1c2c(c(SCC(=O)Nc3cccc(C(F)(F)F)c3)nc1=O)CCC2,nt,0%
COc1ccccc1C(=O)Nc1cccc(C(=O)OCc2cc(=O)n3nc(C4CC4)sc3n2)c1,nt,20%
O=C(O)c1cccc(NC(=S)NC(=O)c2ccncc2)c1,1%,32µM*
Cc1nc(N)sc1C(=O)N1N=N1,-1%,2.5µM*
O=C(NCc1ccco1)C1Cc2ccccc2CN1C(=O)c1ccco1 (centres undefined),3%,?
Cc1ccc(Cn2cnc3nc4c(cc3c2=O)CC(C)CC4)cc1 (centres undefined),nt,4%
O=C(c1cc2nc(-c3ccco3)cc(C(F)(F)F)n2n1)N1CCN(Cc2ccccc2)CC1,0%,50µM*
COc1ccc2c(c1)c1c(c(=O)n(-c3ccccc3C)c(=O)n1CC(N)=O)n2C,nt,2%
CCCC(C)C(=O)OCC(=O)Nc1ccc(Br)cc1 (centres undefined),-11%,45µM*
O=C(CCc1nc(-c2cccs2)no1)Nc1cccc([N+](=O)[O-])c1,nt,19%
O=C(O)c1cc(-c2ccc(/C=C3\NC(=O)N(c4ccccc4)C3=O)o2)ccc1Cl,1%,50µM*
Cc1ccc(Nc2ncnc3c2nc2n3CCCC2)c(Br)c1,nt,-11%
O=C(NC1CCCCC1)Oc1cc2oc(=O)sc2cc1Br,-19%,3.2µM*
Cc1ccccc1CNC(=O)c1nn(-c2ccccc2F)nc1CO,nt,6%
CC1CCN(S(=O)(=O)c2cc(C(=O)NCc3ccc(F)cc3)n(C)c2)CC1,nt,1%
CC(=O)OCCN(C)c1cc(SC(C)C)c2nonc2c1[N+](=O)[O-],5%,0.71µM*
O=C(O)c1ccccc1-c1ccc(/C=C2\SC(=O)N(c3ccccc3)C2=O)o1,-6%,-3%
Cc1cc(C)nc(-n2nc(C)cc2NC(=O)CN2CCc3ccccc3C2)n1,1%,?
SMILES,SARS PLP yeast,Sm TGR inh
O=C(CC1C(=O)N(c2ccccc2)C(=O)N1CCC1=CCCCC1)Nc1ccc(F)cc1 (centres undefined),nt,-4%
Nc1cccc2c1C(=O)N(C(=O)/C=C/c1cccc(Br)c1)C2=O,-2%,2.5µM*
Cc1ccccc1Cn1c2ccccc2c2cnn(CC(=O)NCCCc3ccccc3)c(=O)c21,nt,0%
COc1ccc(OC)c(NC(=O)c2cn3c4c(ccc(Cl)c4c2=O)OC(C)C3)c1 (centres undefined),nt,-2%
O=C(CCN1C(=O)/C(=C\c2ccco2)SC1=S)Nc1ccc(C(=O)O)c(O)c1,3%,18µM*
Cc1cccc(NC(=O)N2CC(=O)Nc3sc4c(c3C2c2ccccc2)CCCC4)c1C (centres undefined),nt,3%
CC(O)c1nc2ccccc2n1Cc1ccccc1 (centres undefined),-6%,5.6µM*
O=C(CSc1nnc(-c2ccccc2)c(-c2ccccc2)n1)Nc1ccccc1Cl,nt,4%
CCOc1ccccc1CNC(=O)c1nc(-c2ccc(Cl)cc2)n2c1CCCCC2,nt,-3%
COc1ccc(CN2CCNC(=O)C2CC(=O)N(C)CC2CCOCC2)cc1OC (centres undefined),-6%,?
CC1(C)Cc2c(C#N)c(N)sc(=S)c2CO1,-7%,?
O=C(NC1CCCC1)C(c1ccc(Cl)cc1)N(Cc1ccc(F)cc1)C(=O)CCl (centres undefined),4%,7.1µM*
CC(C)N(C(=O)Cn1cc(S(=O)(=O)Cc2ccc(C(F)(F)F)cc2)c2ccccc21)C(C)C,nt,8%
CC(C)c1ccc(NC2CCCN(C(=O)CCN3CCOCC3)C2)cc1 (centres undefined),-5%,-1%

# Screening data (PubChem)
